# Laboratory results from PubChem BioAssay AID720690 (Broad Institute, 2013).
# Entries with a potency or affinity are not part of this list. The source made the active and inactive calls.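 How the source made its calls: active means every repeat run showing a signal drop whose fitted half-maximal concentration is at most twice the top tested concentration; inconclusive means repeat runs disagree, or flat partial drop, or poor fit; inactive means the rest.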
# Experiment: general mammalian cell viability loss – activator set, cherry-pick, cytotoxicity control for miR-122 modulator project, dose response (AID 720690)
# Conditions: HEK293T viability, CellTiter-Glo luminescence, 48 h; series mostly up to 26 µM
row,SMILES,outcome
1,CO[C@@H]1CN(C)C(=O)c2cc(NC(=O)Nc3ccc(Cl)c(Cl)c3)ccc2OC[C@H](C)NC[C@H]1C,inactive
2,COCC(=O)N(C)C[C@H]1Oc2cc(-c3ccccc3F)ccc2S(=O)(=O)N([C@@H](C)CO)C[C@@H]1C,inactive
3,CN1C(=O)c2cc(NS(=O)(=O)c3ccc(Cl)cc3)ccc2OC[C@H]2O[C@H](CC(=O)N3CCc4ccccc4C3)CC[C@@H]21,inactive
4,CC(=O)N(C)C[C@H]1Oc2cc(/C=C/c3ccccc3)ccc2S(=O)(=O)N([C@@H](C)CO)C[C@H]1C,inactive
5,CC(C)Oc1ccc(CNCCC2(C(C)C)CCOC(C)(C)C2)cc1 (stereo not drawn),inactive
6,C[C@H]1CN([C@@H](C)CO)C(=O)c2cc(-c3ccc(C#N)cc3)cnc2O[C@H]1CN(C)C(=O)Nc1ccc(C(F)(F)F)cc1,inactive
7,O=C(COC(=O)c1ccccc1)Nc1cc(Cl)ccc1Oc1ccccc1,inactive
8,Cc1nnc(NC(=O)CSc2nc(C(C)C)nc3sc(C)c(C)c23)s1,inactive
9,CCN(CC)CCOc1cccc(C(C)C)c1,inactive
10,COCC(=O)Nc1ccc2c(c1)C(=O)N(C)[C@H]1CC[C@@H](CC(=O)NCCCN(C)C)O[C@H]1CO2,inactive
11,COCC(=O)Nc1ccc2c(c1)C(=O)N(C)[C@@H]1CC[C@@H](CC(=O)NC3Cc4ccccc4C3)O[C@@H]1CO2,inactive
12,COc1cccc(C(=O)Nc2ccc3c(c2)C(=O)N(C)[C@H]2CC[C@H](CC(=O)NCc4ccc(F)cc4)O[C@H]2CO3)c1,inactive
13,CN1C(=O)c2cc(NC(=O)c3cccc(F)c3)ccc2OC[C@H]2O[C@@H](CC(=O)NC3CCC3)CC[C@H]21,inactive
